Screens (PubChem)
Compounds with a hit are over-represented: about 6% of the library has one in this group of screens.
Sfp inh: inhibitors of Bacillus subtilis Sfp phosphopantetheinyl transferase; Potency, µM, for the others: largest response in the series, negative = inhibition, actives largely listed as inhibitors; Biochemical Sfp PPTase activity, qHTS; Q9F4F7; 310,000 tested, 3.5% active;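 also: the enzyme is Sfp with the accession as filed and its product quenches rhodamine fluorescence; 0% = enzyme reaction without inhibitor and -100% = no enzyme wells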
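Compounds were incubated with enzyme (final 15 nM) for 15 min at room temperature before substrate addition started the reaction. Fluorescence at 525 nm excitation, 598 nm emission was recorded immediately and after 30 minutes.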
Tau fluor cs: counter-screen for tau fibril formation inhibitors; 280,000 tested, 0.93% active; Potency, µM (highest dose often 57.7 µM), inactives show top-dose activity change, negative = decrease; tau K18 P301L Alexa594 fluorescence, heparin fibrillization; AID 1463; also: nearly all actives have a fitted effect of over 55% in size
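Human tau K18 P301L (15 uM unlabeled, 0.24 uM Alexa 594-labeled) in 100 mM sodium acetate pH 7 with 20 uM heparin, 6 hr at 37 C. ThT 30 uM added, 1 hr ambient; Alexa 594 FP and total fluorescence read at 555/632 nm.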
PLK1 PBD block: blocks phosphopeptide binding to human PLK1 polo-box domain. Plk1 PBD binding of FITC phosphopeptide, fluorescence polarization. Potency, µM, for inactives: max response, negative = inhibition, hits mostly inhibitors. 360,000 tested, 2.8% active; also: series mostly up to about 57 µM; nearly all actives have a fitted effect of over 65% in size
Tau FP inhib: blocks human tau fibril formation measured by polarization. P10636. K18 P301L tau heparin fibrillization, Alexa594 FP, 6 h. Potency, µM (titrated, usually from 57.7 µM), without a hit: at the top dose activity, negative = inhibition, usual class: inhibitors. 280,000 tested, 0.39% active. AID 1468; also: nearly all actives have a fitted effect of over 55% in size
Target sequence (P10636 561-689 P618L limits assumed): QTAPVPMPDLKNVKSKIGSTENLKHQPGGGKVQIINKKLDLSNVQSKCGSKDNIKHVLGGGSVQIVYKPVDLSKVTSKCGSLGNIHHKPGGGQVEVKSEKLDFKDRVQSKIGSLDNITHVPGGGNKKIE
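Steps: dispense K18 P301L tau (15 uM plus 0.24 uM Alexa 594 tracer, final) in pH 7 sodium acetate; add compound; add heparin (20 uM final); incubate 6 hr, 37 C; add ThT (30 uM final); after 1 hr ambient, read FP.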
VDR inhibitor: inhibitors of human vitamin D receptor. VDR-SRC2-3 peptide fluorescence polarization, 2 h. Potency, µM, without a hit: max response, negative = inhibition, hits mostly inhibitors. 400,000 tested, 0.93% active. P11473
Target sequence (P11473 whole entry, looked up): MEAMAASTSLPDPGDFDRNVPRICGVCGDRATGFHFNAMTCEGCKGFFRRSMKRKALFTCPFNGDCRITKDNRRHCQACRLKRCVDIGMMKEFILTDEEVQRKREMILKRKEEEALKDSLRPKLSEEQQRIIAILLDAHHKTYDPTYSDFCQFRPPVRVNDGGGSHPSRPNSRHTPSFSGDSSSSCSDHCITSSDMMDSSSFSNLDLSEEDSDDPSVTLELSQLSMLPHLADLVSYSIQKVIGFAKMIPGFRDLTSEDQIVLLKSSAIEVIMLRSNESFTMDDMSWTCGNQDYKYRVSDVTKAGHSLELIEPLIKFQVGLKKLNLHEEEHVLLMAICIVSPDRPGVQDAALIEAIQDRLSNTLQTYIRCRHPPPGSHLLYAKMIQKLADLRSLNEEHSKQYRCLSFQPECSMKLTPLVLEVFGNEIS
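Measured by FP: displacement of SRC2-3 coactivator peptide from VDR by library compounds, following a two-hour ambient incubation.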
Tau fibril ThT: inhibitors of human tau fibril formation, thioflavin T binding; Potency, µM (top dose mostly 57.4 µM), inactives show at the top dose activity, negative = inhibition, hits mostly inhibitors; recombinant tau K18 P301L, heparin-induced fibrillization, ThT fluorescence; P10636; 270,000 tested, 2.1% active; AID 1460; also: nearly all actives have a fitted effect of over 55% in size
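Using a mix of unlabeled (15 uM) and Alexa 594-labeled (0.24 uM) tau K18 P301L, heparin-triggered fibrillization over 6 hr at 37 C was scored by ThT fluorescence.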
* marks the source's active call; other numbers are inactive results; ? = inconclusive; / = not tested or not shown; ! = a repeat was not active; [ ] = remark or other dose. Calls follow the shape of the dose curve; as a rule, active = well fitted curve in the direction sought with a large enough effect; inconclusive = small, poorly fitted or top-dose-only effect, or another doubt; inactive = no such curve, though single readings can be large; an effect the other way counts as inactive or inconclusive. Unless noted, % is scaled to controls: 0 for no effect and ±100 for the full control effect; potency is read from the fitted curve at half-maximal effect.

SMILES | Sfp inh | Tau fluor cs | PLK1 PBD block | Tau FP inhib | VDR inhibitor | Tau fibril ThT
CCOc1cc(C(N)=O)cc(Br)c1OC | -17% | 7% | 30µM* | 6% | 1% | 8%
CN(C(=O)COC(=O)c1cccnc1Nc1ccccc1F)C1CCS(=O)(=O)C1 (centres undefined) | 7% | -9% | -13% | -7% | 11% | -2%
Cc1ccc(S(=O)(=O)/C=C2\OCc3ccccc32)cc1 | / | / | -9% | / | / | /
COc1ccc(C(=O)Nc2ccc3nc(N4CCC(C)CC4)cc(C)c3c2)cc1 | / | 5µM*[quencher] | / | -7% | -5% | ?
N#C/C(=C/c1ccco1)C(N)=S | 10µM* | ? | -22% | ? | 12% | 28µM*
O=c1c(-c2ccccc2)nc2cnc(N3CCNCC3)nc2n1-c1ccccc1 | -8% | / | / | / | ? | /
COc1cc([C@@H]2Oc3cc([C@H]4Oc5cc(O)cc(O)c5C(=O)[C@H]4O)ccc3O[C@H]2CO)ccc1O | -30% | ? | / | -1% | / | ?
CN(C)S(=O)(=O)c1ccc(-c2csc(N/N=C/c3ccco3)n2)cc1 | -2% | ? | -12% | 10% | -10% | ?
CCOC(=O)c1cnc2c(N=Nc3ccccc3)c(N)nn2c1N | 11% | -11% | -2% | 0% | 1% | 2.5µM*
CC1=C(C)NC(=S)SC1 | ? | 2% | 27µM* | -3% | -15% | ?
S=c1[nH]nc(-c2cc3c(s2)-c2ccccc2CC3)o1 | ? | ? | 21µM* | 13% | ? | 13µM*
COc1ccc(Oc2ncc3ncc(=O)n(Cc4ccc(F)cc4)c3n2)cc1 | 7% | / | / | / | -6% | /
Cc1ccc(CNc2cc(C)nc3nc(-c4cccc(C)c4)nn23)cc1 | / | -3% | / | -7% | 8% | ?
Cc1cccc(NC(=O)Cn2c(=O)n(CCCS(=O)(=O)C3CCCCC3)c(=O)c3ccccc32)c1 | / | -22% | / | -11% | -11% | -3%
O=C1C(Nc2cccc(O)c2)=C(N2CCCCC2)C(=O)c2ccccc21 | 32µM* | 18µM*[quencher] | -19% | ? | ? | 14µM*
CCN(c1ccccc1)S(=O)(=O)c1ccc(C(=O)Nc2cccc(NC(C)=O)c2)cc1 | / | / | 6% | / | 17% | /
CCCSc1nc2sc3c(c2c(=O)n1-c1ccc(C)c(Cl)c1)CCN(C(C)=O)C3 | / | -17% | / | ? | 11% | ?
Cc1ccc(CNC(=O)c2sc3nc[nH]c(=O)c3c2C)cc1 | / | -2% | / | -4% | 7% | 1%
CC1(C)SC(=Nc2ccccc2)N(S(=O)(=O)c2ccccc2)C1=O | 34% | -2% | 1% | -3% | -6% | -4%
Cn1ncc(Cl)c1C(=O)NC(=S)Nc1sc2c(c1C#N)CCCCC2 | ? | -21% | 8.4µM* | -8% | -8% | ?
O=C(Nc1nnc(SCc2cc(=O)n3cc(Cl)ccc3n2)s1)c1cccc(F)c1 | / | -8% | / | -9% | 10% | 2%
COc1ccc(Cn2c(SCc3ccc(C(=O)NC(C)C)cc3)nc3cccnc32)cc1 | / | 1% | / | -1% | 17% | 4%
COc1ccc(/C=C/C(=O)Nc2ccc3nc(N4CCC(C)CC4)cc(C)c3c2)cc1 | / | 4µM*[quencher] | / | 13% | -28% | ?
CC(C)NC(=O)N[C@H]1CC[C@H](CC(=O)NCc2ccc(Oc3ccccc3)cc2)O[C@@H]1CO | / | / | -14% | / | / | /
Oc1cc(OCc2ccccc2)ccc1-c1[nH]ncc1-c1ccccc1 | 13% | 10µM*[quencher] | 5% | 25µM* | 2% | -13%
SMILES | Sfp inh | Tau fluor cs | PLK1 PBD block | Tau FP inhib | VDR inhibitor | Tau fibril ThT
CCOC(=O)c1c(NC(=O)C2CCCO2)sc(C(=O)OC(C)(C)C)c1C (centres undefined) | 45µM* | -8% | 6µM* | -4% | ? | -2%
Cc1nn2c(-c3ccco3)ccnc2c1-c1ccc(Cl)cc1 | / | -15% | / | ? | -12% | ?
CC1S/C(=N/N=C/c2ccco2)N(Cc2ccccc2)C1=O (centres undefined) | 32µM* | -10% | -11% | -9% | -4% | -2%
Cn1nc(Oc2ncc(C(F)(F)F)cc2Cl)cc1C(F)(F)F | 12% | 5% | 27µM* | -9% | -26% | -3%
O=C1/C(=C/c2ccc(Cl)cc2)SC(=S)N1CCC(=O)N1CCCCC1CCO (centres undefined) | -8% | / | -7% | / | -7% | /
CCCc1ccc(OC(=O)c2ccc(O)cc2Cl)cc1 | 1% | ? | -12% | 28µM* | 10% | ?
CCOC(=O)c1c(C)[nH]c2c1cc(O)c1ccccc12 | -6% | ? | -7% | -3% | -10% | 16µM*
CCOC(=O)C1CCN(S(=O)(=O)c2ccc(CC)cc2)CC1 | -3% | 12% | 8.4µM* | 1% | 40µM* | 12%
CC(=O)Nc1ccc(-c2nnc(SCC(=O)c3ccc4c(c3)Cc3ccccc3-4)n2C)cc1 | 89µM* | -4% | -18% | -4% | 50µM* | ?
O=C(CCc1nnc2ccc(NCc3ccccc3)nn12)NC1CCCCC1 | 5% | / | 24µM* | / | -13% | /
Cc1ccc(S(=O)(=O)Nc2cc3c4c(c2)CCN4C(=O)CC3)cc1 | / | / | -1% | / | 3% | /
Oc1cccc(CN2CCCCC2)c1 | 0% | -6% | -5% | 4% | -5% | -7%
CC(C)C(=O)NNS(=O)(=O)c1ccccc1 | -1% | -8% | 2% | 1% | -10% | -8%
O=C(O)c1ccc(Cl)c2c1C1C=CCC1C(c1ccccn1)N2 (centres undefined) | 3.5µM* | 14µM*[quencher] | / | ? | / | 14µM*
O=C(O)c1ccc(S(=O)(=O)NCc2cccnc2)cc1 | 19% | / | 2% | / | -9% | /
CCC(C)C(N)C(=O)O (centres undefined) | 14% | / | / | / | 0% | /
COc1ccccc1NC(=O)CCNS(=O)(=O)c1ccc2[nH]c(=O)oc2c1 | 18% | / | 30µM* | / | ? | /
Cc1ccc(Sc2c(C)nn(-c3ccccc3)c2OC(=O)CC(C)C)cc1 | / | -14% | / | -8% | 79µM* | ?
Cc1ccc(S(=O)(=O)/C=C\C#N)cc1 | 45µM* | -8% | / | ? | 2.8µM* | ?
Cc1cc(-n2c(SCc3ccccc3F)nc3n[nH]c(C)c3c2=N)ccc1Cl | 16% | -21% | -9% | 18µM* | -18% | 5%
